Tests used:
[1] = target: Platelet-derived growth factor receptor beta (Homo sapiens) (UniProt P09619); conditions: at 1 µM;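 also: each value is a mean percent inhibition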
[2] = target: Tyrosine-protein kinase FRK (Homo sapiens) (UniProt P42685); conditions: at 0.1 µM
[3] = target: Tyrosine-protein kinase FRK (Homo sapiens) (UniProt P42685); conditions: at 1 µM
[4] = target: Protein-tyrosine kinase 2-beta (Homo sapiens) (UniProt Q14289); conditions: at 0.1 µM
[5] = target: Protein-tyrosine kinase 2-beta (Homo sapiens) (UniProt Q14289); conditions: at 1 µM
[6] = target: Proto-oncogene tyrosine-protein kinase receptor Ret (Homo sapiens) (UniProt P07949); conditions: at 0.1 µM
[7] = target: Proto-oncogene tyrosine-protein kinase receptor Ret (Homo sapiens) (UniProt P07949); conditions: at 1 µM
[8] = test system: Proto-oncogene tyrosine-protein kinase receptor Ret (Homo sapiens), P07949 [V804L]; conditions: at 0.1 µM
[9] = test system: Proto-oncogene tyrosine-protein kinase receptor Ret (Homo sapiens), P07949 [V804L]; conditions: at 1 µM
[10] = test system: Proto-oncogene tyrosine-protein kinase receptor Ret (Homo sapiens), P07949 [Y791F]; conditions: at 0.1 µM
Chain of Proto-oncogene tyrosine-protein kinase receptor Ret (Homo sapiens), P07949 [Y791F] (P07949 whole entry Y791F): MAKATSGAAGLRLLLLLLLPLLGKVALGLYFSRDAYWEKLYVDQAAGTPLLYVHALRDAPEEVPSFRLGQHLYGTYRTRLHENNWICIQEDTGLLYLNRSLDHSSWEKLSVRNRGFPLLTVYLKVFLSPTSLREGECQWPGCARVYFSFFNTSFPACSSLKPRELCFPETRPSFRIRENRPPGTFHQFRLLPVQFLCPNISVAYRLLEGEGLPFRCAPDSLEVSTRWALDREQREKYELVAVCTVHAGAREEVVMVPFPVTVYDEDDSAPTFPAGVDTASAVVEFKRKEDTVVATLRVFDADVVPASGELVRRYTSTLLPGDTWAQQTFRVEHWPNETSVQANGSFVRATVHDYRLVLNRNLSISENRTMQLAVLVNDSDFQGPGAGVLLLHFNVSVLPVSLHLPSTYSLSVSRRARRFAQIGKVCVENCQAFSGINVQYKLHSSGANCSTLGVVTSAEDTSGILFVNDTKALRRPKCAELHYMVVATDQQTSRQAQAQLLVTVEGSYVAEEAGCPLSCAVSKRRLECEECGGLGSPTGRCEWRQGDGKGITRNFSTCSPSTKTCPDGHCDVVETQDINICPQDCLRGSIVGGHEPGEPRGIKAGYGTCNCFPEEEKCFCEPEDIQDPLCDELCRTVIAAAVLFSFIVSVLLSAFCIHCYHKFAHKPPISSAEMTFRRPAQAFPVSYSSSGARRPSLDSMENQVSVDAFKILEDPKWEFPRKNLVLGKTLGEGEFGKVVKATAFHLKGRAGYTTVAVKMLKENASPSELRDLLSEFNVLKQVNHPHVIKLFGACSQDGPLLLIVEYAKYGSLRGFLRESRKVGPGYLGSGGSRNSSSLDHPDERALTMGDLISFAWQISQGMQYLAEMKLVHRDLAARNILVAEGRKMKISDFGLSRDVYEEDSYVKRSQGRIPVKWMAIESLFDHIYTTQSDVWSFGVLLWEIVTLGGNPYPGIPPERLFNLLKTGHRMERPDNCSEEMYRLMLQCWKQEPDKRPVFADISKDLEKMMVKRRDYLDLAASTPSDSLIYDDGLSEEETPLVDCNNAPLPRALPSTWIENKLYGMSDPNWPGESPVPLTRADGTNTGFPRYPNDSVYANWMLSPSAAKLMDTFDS

Chain of Proto-oncogene tyrosine-protein kinase receptor Ret (Homo sapiens) (P07949 whole entry): as the sequence (P07949 whole entry Y791F) above, with F791Y counted along it
Chain of Protein-tyrosine kinase 2-beta (Homo sapiens) (Q14289 whole entry, looked up): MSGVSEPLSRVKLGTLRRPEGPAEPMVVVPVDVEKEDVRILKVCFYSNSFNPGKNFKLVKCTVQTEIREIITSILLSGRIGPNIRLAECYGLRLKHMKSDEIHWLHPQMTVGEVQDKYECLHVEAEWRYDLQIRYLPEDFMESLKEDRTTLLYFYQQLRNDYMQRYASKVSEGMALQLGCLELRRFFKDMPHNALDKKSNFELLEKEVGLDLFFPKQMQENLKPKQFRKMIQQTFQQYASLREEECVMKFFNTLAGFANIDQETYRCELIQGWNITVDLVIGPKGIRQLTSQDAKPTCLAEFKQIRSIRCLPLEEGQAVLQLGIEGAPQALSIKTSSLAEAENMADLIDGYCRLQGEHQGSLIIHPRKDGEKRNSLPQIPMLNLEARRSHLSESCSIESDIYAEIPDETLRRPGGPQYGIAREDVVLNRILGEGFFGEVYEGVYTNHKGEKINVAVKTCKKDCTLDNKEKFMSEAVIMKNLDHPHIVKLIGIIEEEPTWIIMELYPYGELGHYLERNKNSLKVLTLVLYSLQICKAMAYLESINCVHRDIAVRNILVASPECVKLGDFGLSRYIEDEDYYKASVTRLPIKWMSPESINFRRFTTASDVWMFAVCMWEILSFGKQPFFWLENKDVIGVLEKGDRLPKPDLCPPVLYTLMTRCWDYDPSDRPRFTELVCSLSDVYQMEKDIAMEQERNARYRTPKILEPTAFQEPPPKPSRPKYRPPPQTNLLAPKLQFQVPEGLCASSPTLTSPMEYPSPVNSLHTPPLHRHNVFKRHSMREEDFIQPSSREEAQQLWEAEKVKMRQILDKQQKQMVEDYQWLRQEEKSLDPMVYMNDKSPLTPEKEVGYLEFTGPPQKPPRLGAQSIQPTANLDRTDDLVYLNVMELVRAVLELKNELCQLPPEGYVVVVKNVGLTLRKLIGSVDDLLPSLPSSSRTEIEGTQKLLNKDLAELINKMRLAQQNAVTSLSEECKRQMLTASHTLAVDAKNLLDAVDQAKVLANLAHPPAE
Chain of Platelet-derived growth factor receptor beta (Homo sapiens) (P09619 whole entry): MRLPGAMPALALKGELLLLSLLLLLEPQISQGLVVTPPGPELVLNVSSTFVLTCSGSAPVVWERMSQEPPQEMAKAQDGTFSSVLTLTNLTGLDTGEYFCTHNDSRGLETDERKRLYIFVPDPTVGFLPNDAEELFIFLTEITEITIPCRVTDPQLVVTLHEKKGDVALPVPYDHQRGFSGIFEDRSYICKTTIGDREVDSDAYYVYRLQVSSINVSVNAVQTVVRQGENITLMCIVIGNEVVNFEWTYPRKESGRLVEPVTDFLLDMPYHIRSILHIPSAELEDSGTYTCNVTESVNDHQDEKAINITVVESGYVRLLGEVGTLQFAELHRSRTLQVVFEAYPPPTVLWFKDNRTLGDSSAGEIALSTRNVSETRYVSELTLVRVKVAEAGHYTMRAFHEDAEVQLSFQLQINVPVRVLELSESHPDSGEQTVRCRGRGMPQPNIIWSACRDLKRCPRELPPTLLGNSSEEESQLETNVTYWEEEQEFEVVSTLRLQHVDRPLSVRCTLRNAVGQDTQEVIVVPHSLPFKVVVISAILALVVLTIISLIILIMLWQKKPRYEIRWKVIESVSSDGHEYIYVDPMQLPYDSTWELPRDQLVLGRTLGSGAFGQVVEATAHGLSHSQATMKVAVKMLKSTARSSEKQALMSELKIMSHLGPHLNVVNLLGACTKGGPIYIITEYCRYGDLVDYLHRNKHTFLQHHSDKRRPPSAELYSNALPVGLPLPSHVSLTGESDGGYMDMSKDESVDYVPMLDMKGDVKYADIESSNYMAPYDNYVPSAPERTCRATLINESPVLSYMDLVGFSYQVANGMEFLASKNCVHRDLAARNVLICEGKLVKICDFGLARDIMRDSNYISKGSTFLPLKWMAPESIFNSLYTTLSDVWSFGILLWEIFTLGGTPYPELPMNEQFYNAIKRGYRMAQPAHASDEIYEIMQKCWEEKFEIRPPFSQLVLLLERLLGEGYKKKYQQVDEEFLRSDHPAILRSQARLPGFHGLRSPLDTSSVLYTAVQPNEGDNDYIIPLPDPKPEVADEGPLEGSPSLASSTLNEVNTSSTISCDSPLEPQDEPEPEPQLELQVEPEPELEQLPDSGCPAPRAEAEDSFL
Chain of Proto-oncogene tyrosine-protein kinase receptor Ret (Homo sapiens), P07949 [V804L] (P07949 whole entry V804L): as the sequence (P07949 whole entry Y791F) above, with F791Y, V804L counted along it
Chain of Tyrosine-protein kinase FRK (Homo sapiens) (P42685 whole entry): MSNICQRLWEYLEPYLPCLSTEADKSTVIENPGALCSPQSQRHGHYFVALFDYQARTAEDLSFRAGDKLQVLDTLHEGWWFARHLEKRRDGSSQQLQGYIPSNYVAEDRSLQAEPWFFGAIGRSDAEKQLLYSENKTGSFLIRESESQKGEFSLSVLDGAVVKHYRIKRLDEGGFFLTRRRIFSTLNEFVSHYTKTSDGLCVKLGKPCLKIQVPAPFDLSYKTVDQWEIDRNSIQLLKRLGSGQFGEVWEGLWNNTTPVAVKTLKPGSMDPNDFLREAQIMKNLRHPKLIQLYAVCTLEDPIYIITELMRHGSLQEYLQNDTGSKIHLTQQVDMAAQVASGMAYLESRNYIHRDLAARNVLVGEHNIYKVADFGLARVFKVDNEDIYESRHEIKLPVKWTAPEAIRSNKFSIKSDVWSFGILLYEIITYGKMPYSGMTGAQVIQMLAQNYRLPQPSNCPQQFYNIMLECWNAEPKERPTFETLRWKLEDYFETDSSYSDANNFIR

| Compound | inhibition [1] [%] | inhibition [2] [%] | inhibition [3] [%] | inhibition [4] [%] | inhibition [5] [%] | inhibition [6] [%] | inhibition [7] [%] | inhibition [8] [%] | inhibition [9] [%] | inhibition [10] [%] |
| --- | --- | --- | --- | --- | --- | --- | --- | --- | --- | --- |
| CS(=O)(=O)CCNCc1coc(-c2ccc3ncnc(Nc4ccc(OCc5ccccc5)cc4)c3c2)c1 | 5.87 | 1.08 | 0.27 | 3.8 | 3.38 | 3.04 | 8.54 | 3.88 | 5.06 | 6.2 |
| Fc1cccc(COc2ccc(Nc3ncnc4sc(-c5ccco5)cc34)cc2Cl)c1 | 15 | 4.23 | 3.25 | 6.41 | 5.02 | 3.58 | 5.02 | 5.96 | 11.1 | 8.01 |
| COC(=O)c1sc(-n2cnc3cc(OC)c(OC)cc32)cc1OCc1ccccc1C(F)(F)F | 54.9 | 2.68 | 2.31 | 11.6 | 10.7 | 24.8 | 64.5 | 9.09 | 27.8 | 25.1 |
| c1ccc(-c2nc3n(c2-c2ccc4c(c2)OCO4)CCC3)nc1 | 4.62 | 0.91 | 0.2 | 5.1 | 6.96 | 2.81 | 4.44 | 1.37 | 1.16 | 2.63 |
| c1ccc(COc2ccc(Nc3ncnc4ccc(-c5ccco5)cc34)cc2)cc1 | 0.57 | -0.18 | 0.89 | -2.12 | 1.9 | 1.71 | 2.96 | 1.93 | 2.59 | 1.88 |
| CCNC(=O)O[C@H]1CN[C@H](C#Cc2cc3ncnc(Nc4ccc(OCc5cccc(F)c5)c(Cl)c4)c3s2)C1 | 5.63 | 1.7 | 1.79 | 9.03 | 7.74 | 2 | 3.91 | 2.16 | 0.84 | 1.93 |
| COc1cccc(-n2ncc3c(N/N=C/c4ccc(F)cc4)ncnc32)c1 | 45.3 | 4.95 | 1.58 | 8.88 | 13.6 | 5.24 | 14.9 | 2.47 | 7.65 | 1.26 |
| CCn1c(-c2nonc2N)nc2c(C#CC(C)(C)O)nc(OC[C@H](N)c3ccccc3)cc21 | 57.2 | -0.38 | 2.68 | 1.28 | 9.96 | 6.89 | 38 | 1.38 | 6.67 | 18.6 |
| Fc1ccc(-c2nn3ccccc3c2-c2ccncc2)cc1 | 12.7 | 0.42 | 1.58 | 3.99 | 4.06 | 1.59 | 5.12 | 0.36 | 1.74 | 4.32 |
| Nc1nc(-c2cccc(Cl)c2)c(-c2ccc3ncccc3n2)s1 | 15 | 3.21 | 3.32 | 10.4 | 14.5 | 4.79 | 5.99 | 8.87 | 14.1 | 3.93 |
| COC(=O)Nc1nc2ccc(Oc3ccc(NC(=O)Nc4cccc(Cl)c4)cc3)cc2[nH]1 | 28.7 | 0.45 | 0.48 | 0.45 | 5.25 | 52.1 | 74.4 | 23.8 | 54.8 | 45.5 |
| Cc1ccc(O)cc1Nc1ccnc2cc(-c3ccccn3)ccc12 | 87 | 18.9 | 68.2 | 10.1 | 17.6 | 84.2 | 89.8 | 4.72 | 3.44 | 92.3 |
| NS(=O)(=O)c1ccc(Nc2ncc(-c3ccccc3)o2)cc1 | 46.6 | 1.2 | 1.36 | 10.6 | 19.8 | 3.66 | 7.66 | 3.57 | 10 | 0.77 |
| CC1=C(C(=O)Nc2cc(Cl)c3[nH]ncc3c2)C(c2ccc(C(F)(F)F)cc2)CC(=O)N1 (stereo not given) | 3.69 | 3.64 | 7.85 | 5.71 | 9.35 | 4.22 | 15.2 | 4.98 | 33.3 | 2.42 |
| CCCN(CCS(C)(=O)=O)Cc1ccc(-c2ccc3ncnc(Nc4ccc(OCc5cccc(F)c5)c(Cl)c4)c3c2)o1 | 8.69 | 0.49 | 2.46 | 3.28 | -1.09 | 4.68 | 7.59 | 1.01 | 5.01 | 2.4 |
| CCN(CC)S(=O)(=O)c1ccc(OC)c(Nc2ncc(-c3ccccc3)o2)c1 | 63.8 | 1.39 | 9.88 | -0.93 | 16.5 | 9.2 | 36.2 | 3.84 | 21.3 | 5.14 |
| N#Cc1c(NC(=O)c2ccc(F)cc2)sc2c1CCCC2 | 5.64 | 0.6 | 1.01 | 1 | 1.23 | 0.59 | -0.03 | 1.83 | 2.29 | 1.07 |
| CS(=O)(=O)CCNCc1ccc(-c2ccc3ncnc(Nc4ccc(OCc5ccccc5)c(C(F)(F)F)c4)c3c2)o1 | 2 | 3.35 | 2.29 | 8.29 | 7.02 | 5.03 | 2.3 | 3.65 | 4.42 | 6.07 |
| COC(=O)Nc1nc2ccc(S(=O)(=O)c3ccc(NC(=O)Nc4cc(C(F)(F)F)ccc4F)cc3)cc2[nH]1 | 4.49 | 2.02 | 0.33 | 2.8 | 6.27 | 5.15 | 5.22 | 5.11 | 2.64 | 5.5 |
| CCOc1ccc2c(-c3ccnc(Nc4cccc(C(F)(F)F)c4)n3)cnn2n1 | 20.5 | 2.02 | 0.63 | -2 | 3.33 | 0.9 | 5.18 | 5.38 | 6.22 | 7.78 |

| Compound | inhibition [1] [%] | inhibition [2] [%] | inhibition [3] [%] | inhibition [4] [%] | inhibition [5] [%] | inhibition [6] [%] | inhibition [7] [%] | inhibition [8] [%] | inhibition [9] [%] | inhibition [10] [%] |
| --- | --- | --- | --- | --- | --- | --- | --- | --- | --- | --- |
| COc1ccc(-c2cc3c(N)ncnc3o2)cc1 | 11.2 | 0.49 | 0.16 | -4.88 | 8.21 | -1.19 | 0.94 | 0.48 | 2.98 | 2.13 |
| CN1CCC(n2cnc(-c3ccc(F)cc3)c2-c2ccnc(N)n2)CC1 | 29.6 | 0.15 | 1.13 | -2.24 | 6.37 | 5.6 | 18.7 | 1.63 | 13.3 | 4.75 |
| CC(C)(CO)CNC(=O)c1ccc2c(c1)/C(=N/Nc1ccc(S(N)(=O)=O)cc1)C(=O)N2 | 72.3 | -0.08 | -0.01 | -4.01 | 18.8 | 9.94 | 49.1 | 33.5 | 72.5 | 13.8 |
| CNC(=O)c1cccc(C#Cc2cncnc2Nc2ccc(OCc3cccc(F)c3)c(Cl)c2)c1 | 14.1 | -0.32 | -0.09 | -0.72 | 5.17 | 1.18 | 11.6 | 2.44 | 12.6 | 0.02 |
| Clc1ccc(-c2nn3ncccc3c2-c2ccnc(Nc3ccccc3)n2)cc1 | 39.4 | 0.95 | 3.48 | 7.96 | 14.7 | 8.76 | 42 | 4.29 | 4.92 | 9.6 |
| COc1ccc(CNC(=O)c2ccc(-c3cc(-c4nnc(C)o4)ccc3C)cc2)cc1 | 13 | 0.66 | 1.5 | -0.09 | 5.83 | 7.22 | 7.69 | 14 | 15.8 | 6.44 |
| O=C(Nc1n[nH]c2cc(-c3ccc(F)cc3)ccc12)C1CC1 | 7.77 | 1.74 | 2.21 | 9.12 | 9.39 | 2.79 | 3.73 | 2.36 | 3.06 | 4.2 |
| CC(=O)Nc1cccc(C#Cc2cncnc2Nc2ccc(OCc3cccc(F)c3)c(Cl)c2)c1 | 6.94 | 0.81 | 2.51 | -2.17 | 4.14 | 6.84 | 11 | 5.7 | 9.51 | 13.3 |
| CCn1c(-c2nonc2N)nc2ccccc21 | 5.69 | 0.05 | 1.69 | 4.43 | 7.84 | 1.65 | 3.15 | 2.56 | 0.52 | 4.13 |
| O=S(=O)(CCNCc1ccc(-c2ccc3ncnc(Nc4ccc(OCc5cccc(F)c5)c(Cl)c4)c3c2)o1)c1ccccc1 | 12.2 | 4.29 | 3.5 | 5.1 | 12.9 | 6.34 | 3.04 | 7.31 | 9.24 | 10.8 |
| CC(=O)NCc1cccc(C#Cc2cncnc2Nc2ccc(OCc3cccc(F)c3)c(Cl)c2)c1 | 6.15 | 1.61 | 1.03 | 3.96 | 0.92 | 3.99 | 20.2 | 2.58 | 6.73 | 1.6 |
| Fc1ccc(-c2cc(-c3c[nH]nc3-c3ccccn3)ccn2)cc1 | 11.8 | 2.82 | 1.26 | 7.36 | 19.4 | 5.13 | 2.43 | 2.33 | 8.21 | 3.92 |
| COc1cc(Nc2nccc(Nc3ccc4c(C)n[nH]c4c3)n2)cc(OC)c1OC | 87.5 | 1.94 | 11.5 | 25.2 | 84.3 | 51.1 | 84 | 25.3 | 68.7 | 57.5 |
| CCn1cc(-c2ccnc3[nH]ccc23)c(-c2cccc(NC(=O)Nc3ccc(OCc4ccccc4)cc3)c2)n1 | 3.09 | 1.32 | 1.39 | 3.44 | 3.88 | 0.08 | 0.88 | 0.99 | 0.01 | 2.29 |
| Nc1ncc(-c2cccc(S(N)(=O)=O)c2)c2scc(-c3ccc(F)c(Cl)c3)c12 | 53.4 | 2.22 | 14.2 | 2.23 | 20.8 | 11.8 | 49 | 5.58 | 7.48 | 12.4 |
| CCN1CCC(CC(=O)Nc2n[nH]c3nnc(-c4cccc(F)c4F)cc23)CC1 | 5.87 | 0.59 | -2.06 | 2.01 | 2.8 | 3.04 | 1.36 | 3.31 | 3.73 | 4.22 |
| COc1cc(/C=N/Nc2ncnc3[nH]ncc23)ccc1O | 67 | 2.72 | 3.55 | 11.4 | 29.7 | 59 | 83.4 | 17.8 | 68.6 | 56.7 |
| COc1ccc(-c2cc(-c3c[nH]nc3-c3ccccn3)ccn2)cc1 | 31.9 | 3.08 | 2.92 | 7.68 | 13.9 | 5.33 | 5.9 | 4.29 | 5.73 | 6.24 |
| NC(=O)c1sc(-n2cnc3ccc(C(F)(F)F)cc32)cc1OCc1ccccc1Br | 7.98 | 2.51 | 2.35 | 9.64 | 12.8 | 1.18 | 4.33 | 2.41 | 3.36 | 3.67 |

From ChEMBL document CHEMBL1961873, “Compounds: GSK PKIS; Assays: Nanosyn kinase panel” (2012)
